95 compounds from PubChem BioAssay AID624304 (Sanford-Burnham Center for Chemical Genomics, 2012) can be followed below.

In all, about 360,000 compounds went through this assay and about 1,800 (0.5%) were called active.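 Rule for the calls: active = interference check ratio from 0.5 to 1.5 plus GFP to RFP signal ratio inhibition reaching or exceeding a fixed threshold (cut at about 30% in these data, passing the limit was not always enough); inactive = the rest.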 Many of the other results were omitted from the sample, so actives are more common in it than they were.

A short description of this assay: suppressors of acrylamide-induced Pgst-4::GFP reporter in worms, primary screen, SKN-1 inhibitor project, whole organism, uHTS, GFP/RFP fluorescence ratio, strain VP596 (AID 624304). Conditions: C. elegans VP596 Pgst-4::GFP/RFP ratio, 24 h, at 21.8 µM, stronger effect = higher value.
For the compound `CCN(CC)S(=O)(=O)c1ccc(N(C)CCc2ccc(OC)c(OC)c2)nc1`, the inhibition is 43% (active).

Consider `CCC(Cc1ccccc1)NS(=O)(=O)c1ccc2c(c1)NC(=O)CS2` (stereo not given), for which the inhibition was -5.64% (inactive).

`O=C(COC(=O)/C=C/c1cccs1)NC1CCCCC1`: the inhibition is 4.24% (inactive).

Consider `CCCCSc1[nH]c(=O)c(C(=O)OCC)cc1C#N`, for which the inhibition was 48.3% (active).

Take `Cc1cccc(OCC(=O)Nc2ccccc2F)c1`: the inhibition is 11.3% (inactive).

With `O=C(NC(=S)Nc1ccc(S(=O)(=O)Nc2ncccn2)cc1)c1cccc(Br)c1`, the inhibition was -6.45% (inactive).

`CCOc1cc2[nH]c(=O)n(CCC(=O)NCc3ccc(OC)cc3)c(=O)c2cc1OCC`: the inhibition is -1.79% (inactive).

For `Oc1ccc(N=Nc2nccs2)c(O)c1`, the inhibition is 40.3% (active).

For `O=C(c1ccc(Cl)cc1)n1cnc2ccccc21`, the inhibition is 11.4% (inactive).

As for `O=C(N/N=C\c1cccc(Br)c1)c1ccccc1-n1cccc1`, the inhibition is 49.3% (active).

With `CC1Cc2ccccc2N1S(=O)(=O)c1cccc(C(=O)NCC(c2ccco2)N2CCCC2)c1` (stereo not given), the inhibition was 4.55% (inactive).

In the case of `COCCN1C(=O)N(c2ccc(Cl)cc2)C(=O)C1CC(=O)Nc1cc(OC)cc(OC)c1` (stereo not given), the inhibition is 17% (inactive).

For the compound `CC(C)Nc1ccc(-n2nc3ccccc3[n+]2[O-])cc1`, the inhibition was 8.98% (inactive).

Turning to `Cc1ccc(N/C(N)=N/c2nc(C(F)(F)F)cc(C(F)(F)F)n2)cc1`, the inhibition is 2.4% (inactive).

On to `CC(=O)c1ccccc1OCc1ccc(C(=O)c2ccccc2)cc1`, for which the inhibition is 12.8% (inactive).

Consider `CN1CCN(c2ccccc2NC(=O)COc2ccc(C3CCCCC3)cc2)CC1`, for which the inhibition is -4.71% (inactive).

For the compound `Cc1ccc2cc(CCNC(=O)c3c(-c4ccccc4Cl)noc3C)c(=O)[nH]c2c1`, the inhibition was 11.2% (inactive).

In the case of `CCC(C)(C)c1ccc(OCC(=O)N(C)C)c(C(C)(C)CC)c1`, the inhibition is 2.98% (inactive).

With `CCOC(=O)c1c(C(C#N)C#N)cc(C)nc1C`, the inhibition is -3.86% (inactive).

In the case of `COC(=O)c1ccc2nc(-c3cccc(Br)c3)c(Cc3ccccc3C(F)(F)F)n2c1`, the inhibition was -9.35% (inactive).

For the compound `Cc1onc(-c2ccccc2Cl)c1C(=O)NCCn1ccc2ccccc21`, the inhibition is 39.7% (active).

In the case of `COc1cccc(CNS(=O)(=O)c2ccc3c(c2)N(C(C)=O)CCS3)c1`, the inhibition was 19.6% (inactive).

`COc1ccc(N2CCN(C(=O)CCNC(=O)c3ccc(Br)cc3)CC2)cc1`: the inhibition is 4.57% (inactive).

As for `O=[N+]([O-])c1ccc(N/N=C/c2ccccc2)cc1`, the inhibition is 41.2% (active).

Consider `Fc1ccc(-c2csc(-c3ccc(C4SCCS4)cc3)n2)cc1F`, for which the inhibition is -2.79% (inactive).

With `Cc1ccc(-c2nc(CS(=O)CC(=O)NC3CCCC3)c(C)o2)cc1` (stereo not given), the inhibition is 5.39% (inactive).

Consider `Cc1ccc(Sc2cc(N3CCOCC3)nc(-c3ccccc3)n2)cc1`, for which the inhibition was 7.71% (inactive).

Consider `C=CCCC(=O)N1C[C@H]2CON(C)[C@H]2C[C@H]1c1cccc(Nc2ccccc2)c1`, for which the inhibition is 3.69% (inactive).

For `CCc1ccc2c(c1)C1(NN=C(c3ccccc3)S1)C(=O)N2` (stereo not given), the inhibition is 4.61% (inactive).

Take `CC1(C(=O)NS(=O)(=O)c2ccccc2)CCN1C(=O)Cc1ccc(-c2ccccc2)cc1` (stereo not given): the inhibition was 14.5% (inactive).

For `CC(Oc1ccc(Cl)cc1)c1ccnn1S(C)(=O)=O` (stereo not given), the inhibition was 33.3% (active).

For `CC(=O)c1ccc(N2CCN(C(=O)c3ccc(Cl)c(S(=O)(=O)NC4CC4)c3)CC2)c(F)c1`, the inhibition was 14.2% (inactive).

For `CCN(CC)C(=O)CSc1nc2ccccc2o1`, the inhibition was 0.512% (inactive).

As for `O=C(NCCc1cccc(F)c1)C1CCCN(c2nc3ccccc3s2)C1` (stereo not given), the inhibition is 10.3% (inactive).

As to `CC1CN(c2cc(=O)n(-c3cccc(Br)c3)c(=O)[nH]2)CC(C)O1` (stereo not given), the inhibition is 5.49% (inactive).

Regarding `CCCCNC(=O)C1(O)c2ccccc2NC(=O)N1c1ccc(Cl)cc1` (stereo not given), the inhibition is 19.1% (inactive).

Regarding `Cc1ccc(F)cc1NC(=O)Cc1nn(C)c(=O)c2ccccc12`, the inhibition is 35.7% (active).

`CC1=NNC(=O)C1Cc1c(Cl)cccc1Cl` (stereo not given): the inhibition was -3.65% (inactive).

As to `CCOC(=O)C1CCN(C(=O)C2CCN(S(=O)(=O)CC)CC2)CC1`, the inhibition is 6.26% (inactive).

For the compound `C=CC[C@@H](CC(=O)NCCO)C(=O)N[C@H](C)COC(=O)[C@@H](CC=C)CC(=O)OC(C)(C)C`, the inhibition was 4% (inactive).

As for `Cc1cccc(-c2nc3c(c(SCC(=O)N4CCOCC4)n2)CCCC3)c1`, the inhibition is 37.9% (active).

Consider `Cc1ccc(-c2nc3c(Cl)cc(C(F)(F)F)cn3c2Cc2cccc(Cl)c2)cc1`, for which the inhibition is 9.6% (inactive).

On to `O=C(Nc1ccc(Cl)cn1)c1ccccc1-c1ccccc1`, for which the inhibition was 19.1% (inactive).

As for `COc1cccc(CNc2nc(NCc3cccs3)nc3ccsc23)c1`, the inhibition is 6.96% (inactive).

In the case of `CC(C)C(=O)Nc1c(C(=O)c2ccc(F)cc2)oc2ccccc12`, the inhibition was 19.7% (inactive).

Take `Cc1ccnc(SCCn2c(Br)nc3c2c(=O)[nH]c(=O)n3C)n1`: the inhibition was -9.02% (inactive).

With `CC(NC(=O)c1ccco1)C(=O)Nc1nc(-c2ccccn2)cs1` (stereo not given), the inhibition was -5.6% (inactive).

As to `CSc1nnc(CNC(=O)c2ccccc2)n1-c1ccc(F)cc1`, the inhibition was -6.87% (inactive).

`Fc1cccc(CSc2nnc3ccc(-c4ccncc4)nn23)c1`: the inhibition is -27.4% (inactive).

Turning to `C=CCNC(=S)N1CCN(CCN=Cc2c(C)[nH]n(-c3ccc([N+](=O)[O-])cc3)c2=O)CC1`, the inhibition was -5.99% (inactive).

In the case of `CC(=O)Nc1ccc(NC(=O)CSc2nnc(COc3ccccc3C)n2CC2CCCO2)cc1` (stereo not given), the inhibition is -7.59% (inactive).

With `O=S(=O)(Cc1cc(Sc2ccccc2)nc(-c2ccccc2)n1)c1ccccc1`, the inhibition is 44.9% (active).

For `CCCCn1ccnc1C(=O)c1cccc(S(=O)(=O)N2c3ccccc3CC2C)c1` (stereo not given), the inhibition was 41.7% (active).

On to `O=C(NC1CCCC1)c1cc(-c2ccccc2)on1`, for which the inhibition was 37.3% (active).

Take `CCCCN1C(=S)NC[C@@H]1C(C)CC` (stereo not given in full): the inhibition is -0.152% (inactive).

With `COc1ccc2nc(NC(=O)c3ccc(Br)s3)sc2c1`, the inhibition was 38.2% (active).

As for `O=C(O)/C(=C/c1cccnc1)NC(=O)c1ccccc1`, the inhibition was 0.0898% (inactive).

On to `Cc1c(C(=O)NCCN2CCOCC2)sc2nc(-c3ccc(F)cc3)cn12`, for which the inhibition was 5.89% (inactive).

In the case of `CCOc1cc2[nH]c(=S)n(CCN3CCCCC3C)c(=O)c2cc1OCC` (stereo not given), the inhibition is -6.45% (inactive).

Take `COc1ccc(C(=O)N(C)CC(O)c2ccccc2)cc1OC1CCN(C(C)=O)CC1` (stereo not given): the inhibition is -1.73% (inactive).

With `Clc1ccc(-c2cc(-c3ccccn3)on2)c(Cl)c1`, the inhibition was 65.8% (active).

In the case of `C/C(=N\NC(=O)OC(C)(C)C)c1ccc[nH]1`, the inhibition was 10.7% (inactive).

Regarding `CCn1c(SCC(=O)Nc2nc(C)cs2)nnc1C(C)NC(=O)c1ccccc1` (stereo not given), the inhibition is -5.72% (inactive).

For the compound `CCCNC(=O)C1(C)CCN1C(=O)Cc1ccc(-c2ccccc2)cc1` (stereo not given), the inhibition is -5.8% (inactive).

For `CN(C(=O)c1ccccc1)c1nccnc1C#N`, the inhibition was -2.1% (inactive).

Regarding `NC(=O)C1(Nc2ccc(-c3ccccc3)cc2)CCCC1`, the inhibition is 13.2% (inactive).

For the compound `COCCNC(=O)CN(C(=O)CCC(=O)Nc1cc(C)on1)c1ccc(C)cc1C`, the inhibition is -14.7% (inactive).

As for `CCc1c(SCCC(=O)O)nc2ccccc2c1C`, the inhibition is -7.29% (inactive).

As to `Cc1nnsc1C(=O)N/N=C/c1cccc(C(F)(F)F)c1`, the inhibition was 6.82% (inactive).

With `N#CC(=C1CCCC1)c1nc(-c2ccc(Cl)cc2)cs1`, the inhibition is -17.2% (inactive).

Turning to `COc1cc2[nH]c(=S)n(CCN3CCCCC3C)c(=O)c2cc1OC` (stereo not given), the inhibition was 56.1% (active).

`COc1ccc(CCc2nc(-c3cccs3)no2)cc1`: the inhibition was -7.8% (inactive).

On to `CCC(C(=O)NCc1ccccc1)n1c(Cc2cc(F)cc(F)c2)nc2ccccc21` (stereo not given), for which the inhibition is -5.9% (inactive).

As for `CC(=O)Nc1ccc(NC(=O)CCN2C(=O)C3CC=CCC3C2=O)cc1` (stereo not given), the inhibition is -12.5% (inactive).

Regarding `O=S(=O)(c1ccc(F)cc1)N1CC=C(c2ccccc2)CC1`, the inhibition is 0.877% (inactive).

`COc1ccc(CNC(=O)c2ccc(Br)s2)cc1OC`: the inhibition was -0.0485% (inactive).

`N#CC1(Nc2ccc(-c3ccc(Cl)cc3)cc2)CCCC1`: the inhibition was 69% (active).

For `N#Cc1ccc(OCC(=O)Nc2nc(-c3ccccn3)cs2)cc1`, the inhibition is 0.752% (inactive).

Take `CCc1nc2c(OCc3ccc(C(=O)OC)cc3)cccn2c1N(C)C(=O)C(C)C`: the inhibition was 7.01% (inactive).

Take `Cc1cc(N=Nc2ccc3ccccc3c2)ccc1O`: the inhibition was 44.4% (active).

With `CC(=O)c1cccc(NC(=O)N2CCCC2C(=O)NCCc2ccccc2)c1` (stereo not given), the inhibition is 23.5% (inactive).

With `C=CCC1(C(=O)N(C)Cc2ccccc2)CCN(C(=O)OC(C)(C)C)CC1`, the inhibition is 4.4% (inactive).

For the compound `Cc1[nH]c(C)c(S(=O)(=O)N2CCN(c3cccc(C(F)(F)F)c3)CC2)c1C(=O)N1CCCC1`, the inhibition is 16.8% (inactive).

For the compound `CCCc1cc(C(=O)Nc2ccc(Cl)cn2)cs1`, the inhibition is 35% (active).

As for `O=C(NCCc1nnc2ccc(SCC(=O)N3CCOCC3)nn12)c1ccccc1`, the inhibition is 9.19% (inactive).

Regarding `COc1cccc(OC)c1C(=O)Nc1ccc(Cc2ccncc2)cc1`, the inhibition is -3.1% (inactive).

As for `COc1ccc(C(=O)NCc2ccc(C)cc2)cc1S(=O)(=O)N1CCCC1`, the inhibition is 0.996% (inactive).

For `CC1(C)N=C(N)NC(Nc2ccc(Cl)cc2)=N1`, the inhibition is 9.6% (inactive).

`CN(Cc1ccccc1)C(=O)COC(=O)c1ccccc1Nc1ccccc1`: the inhibition is -4.32% (inactive).

Turning to `S=c1[nH]ccn1-c1ccc(Cl)cc1`, the inhibition is 1.55% (inactive).

For `COc1ccc2c(c1)c1ncn(Cc3ccccn3)c(=O)c1n2C`, the inhibition was -9.72% (inactive).

As to `COC(=O)CNC(c1ccccc1Cl)c1cc(Br)ccc1NC(=O)CCN1CCOCC1` (stereo not given), the inhibition is 35.2% (active).

As for `CC(Sc1nncn1C)C(=O)NCCC1=CCCCC1` (stereo not given), the inhibition was -8.96% (inactive).

As to `CC(C)C1CCN(C(=O)C2CCC(=O)N(C3CCCCCC3)C2)CC1` (stereo not given), the inhibition is -2.6% (inactive).

As for `Cc1cc(C)cc(N(CC(=O)Nc2c(C)n(C)n(-c3ccccc3)c2=O)S(C)(=O)=O)c1`, the inhibition is -7.93% (inactive).

The inhibition is the change of the read-out against control, counted positive when it falls.
